# Only some compounds are listed: those with a hit (about 4.7% of all), similar ones and a draw of the others.
# D1 agonist: human D1 receptor agonism; HEK293 T-REx D1 cells, calcium flux, agonist mode; activation, % at 2 µM; actives 1% (n = 360,000); AID 504660; also: 0% is about no effect
#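 Agonism was scored from calcium flux recorded over 180 s (1 read/s) after pintool compound addition, following a 10-cycle baseline. Cells were inducible force-coupled HEK293 TREx D1, plated overnight at 30 C and loaded with no-wash calcium dye.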
# TRHR enhancer: allosterically enhances the human TRH receptor. P34981. TRHR cells, fluo-8 calcium fluorescence, EC20 TRH enhancement. enhancement, % at 2 µM. actives 0.66% (n = 360,000). AID 493056; in the data active = enhancement above about 30%; also: 0% is about no effect
# Target sequence (P34981 whole entry, looked up): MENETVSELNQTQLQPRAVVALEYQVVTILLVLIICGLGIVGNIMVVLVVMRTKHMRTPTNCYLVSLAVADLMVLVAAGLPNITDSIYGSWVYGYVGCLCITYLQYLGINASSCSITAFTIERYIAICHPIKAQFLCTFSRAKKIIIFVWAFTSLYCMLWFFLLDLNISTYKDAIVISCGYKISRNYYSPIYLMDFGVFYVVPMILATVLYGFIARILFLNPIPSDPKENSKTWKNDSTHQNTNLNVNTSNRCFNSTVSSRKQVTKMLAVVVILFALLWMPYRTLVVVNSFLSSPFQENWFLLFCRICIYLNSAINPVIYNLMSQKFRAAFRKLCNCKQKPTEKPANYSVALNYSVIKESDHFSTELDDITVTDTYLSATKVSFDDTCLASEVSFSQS
#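 TRHR-expressing cells loaded with fluo-8 calcium dye were read kinetically (ex 480/em 530) during compound addition, then stimulated with an EC20 of TRH (10 nM final). Enhancement of the Gq-mediated intracellular calcium response was scored.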
# TRHR agonist: TRH receptor (human) agonism; AID 493084; activation, % at 2 µM; TRHR cells, calcium flux fluo-8, FDSS agonist mode; P34981; actives 0.18% (n = 360,000); also: 0% is about no effect
#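 TRHR-expressing cells, plated overnight in medium with 10% serum, were loaded with fluo-8 calcium dye at room temperature. After a 10 s baseline, library compound was pin-added and calcium release was recorded kinetically (ex 480/em 530) as agonist response.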
# D1 antagonist: human D1 dopamine receptor antagonism; P21728; activity change, negative = inhibition, % at 10 µM; HEK293 TREx D1 cells, calcium flux, dopamine EC80; active compounds read low; actives 3.2% (n = 360,000); AID 504652; in the data active = activity change below about -30%; also: % is scaled to controls: 0 for no effect and ±100 for the full control effect
#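 Tetracycline-induced HEK293 Trex D1 cells, force-coupled to calcium, dye-loaded; compounds added and read 180 s, then EC80 dopamine added and calcium flux tracked kinetically another 180 s.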
# D1 potentiator: enhances dopamine response at the human D1 receptor; actives 0.036% (n = 360,000); potentiation, % at 10 µM; P21728; HEK293 TREx D1 cells, calcium flux, dopamine EC20 potentiation; in the data active = potentiation above about 30%; also: 0% is about no effect
# * = called active by the depositor; . = not tested or not shown; ! = a repeat was not active. Rule as the data show it, unless noted: active = activation above about 30%; inactive = the rest.
SMILES,D1 agonist,TRHR enhancer,TRHR agonist,D1 antagonist,D1 potentiator
O=C(CNC(=O)c1ccc(-c2ccccc2)cc1)OC(C(=O)Nc1cc(C(F)(F)F)ccc1Cl)c1ccccc1 (configuration not stated),6,11,2,0,0
COc1ccc(OC)c(NC(=O)Cn2cc(C(=O)c3ccco3)c3ccccc32)c1,0,-3,0,11,2
CCOc1cc(-c2ccc(OC(=O)c3ccc(C)cc3)c(OC)c2)cc(=O)c2c(C)oc(C)c12,7,9,0,17,1
O=C(CSc1nc2ccc(NC(=O)CSc3nnnn3-c3ccccc3)cc2s1)Nc1ccccc1,6,2,2,-8,1
COc1cccc(C(=O)Nc2c(C(=O)N3CCN(c4ccc(F)cc4)CC3)oc3ccccc23)c1,7,-2,3,-20,-8
COC(=O)c1ccccc1-c1c2ccc(=N)cc-2oc2cc(N)ccc12,507*,-18,198*,-56*,-5
CC(C)c1nc2c(c(=O)c3ccccc3n2C)c(=O)n1CCc1ccccc1,93*,-11,13,6,14
COc1ccccc1CNN,1,33*,0,12,0
CCN(CC)C(=O)C1CCCN(c2ccccc2[N+](=O)[O-])C1 (configuration not stated),8,37*,-1,-6,-8
COc1ccc(S(=O)(=O)Nc2cccc(C(C)=O)c2)cc1Br,6,-2,0,-2,5
COc1cc2cncc(Cc3ccc(Cl)cc3)c2cc1OC,5,1,0,-45*,0
CC(=O)Nc1ccc(S(=O)(=O)Nc2ccc(-c3cn4c(C)csc4n3)cc2)cc1,0,-1,0,-11,-3
O=C(N/N=C/c1ccsc1)c1c[nH]c2ccccc12,3,-2,0,-46*,-2
COc1ccc(Cl)cc1NC(=O)CN1CCCCCC1,2,-10,2,8,4
CCOC(=O)c1c(CSC(=N)N)n(-c2ccc(C)cc2)c2cc(Br)c(OC(C)=O)cc12,39*,4,2,25,2
COc1ccccc1-c1nnc(SCC(=O)NC2CC2)n1C,6,11,0,-59*,.
CCNC(=S)N(CCO)Cc1cc2cc3c(cc2[nH]c1=O)OCO3,0,34*,0,-22,-2
CC(C)(C)c1ccccc1Nc1nc(C#N)nc(NC2CCCC2)n1,3,0,-2,5,9
COc1ccc(S(=O)(=O)c2nnn(-c3ccc(C(C)C)cc3)c2C)cc1,9,-1,0,-16,-4
Cc1nn(-c2ccccc2)c2c1N(CCCC(=O)NCc1ccccc1)C(=O)CS2,0,-3,0,-9,1
CCc1ccccc1NC(=O)C1CCN(c2nn3c(=O)cc(C)nc3s2)CC1,0,-2,0,13,-1
COc1cc2c(cc1OC)[C@H](Cc1ccc(O)cc1)NCC2,1,7,0,-20,-8
COCCOC(=O)c1c(NC(=O)CNc2ccc(C)c(F)c2)sc(C(N)=O)c1C,3,-5,0,7,1
O=c1cc(CN2CCN(S(=O)(=O)c3ccccc3)CC2)nc2sc(-c3ccccc3Cl)nn12,0,1,-1,1,3
COc1cccc(-n2c(SCC(=O)Nc3cccc(C)c3)nc3c([nH]c4ccccc43)c2=O)c1,0,-1,0,-24,-2
SMILES,D1 agonist,TRHR enhancer,TRHR agonist,D1 antagonist,D1 potentiator
CCN(C(=O)CSc1nc2ccccc2nc1Cc1ccccc1OC)c1ccccc1,3,-6,0,-45*,0
CC[n+]1ccc2cc(OC)c(OC)cc2c1Cc1ccc(OC)c(OC)c1,-1,-3,2,-49*,0
NCC/C=C1/c2ccccc2CSc2ccccc21,21,0,2,-5,-5
CC1CCN(C(=O)C(=O)Nc2sc3c(c2C(=O)O)CC(C)(C)OC3)CC1,3,7,0,-58*,7
CCC1Oc2ccc(C)cc2N(CC(=O)NCCc2ccccc2)C1=O (configuration not stated),-3,0,-1,-7,0
Cn1ccsc1=NC(=O)c1ccccc1OC(F)F,0,-7,3,-36*,-8
O=C(COC(=O)c1cc[n+]([O-])cc1)Nc1ccc(SC(F)F)cc1,2,2,1,-34*,-3
COc1ccc(C(=O)Oc2ccc(/C=N/NC(=O)Cc3ccc([N+](=O)[O-])cc3)cc2)cc1,2,1,-1,-32*,-8
COc1ccc(/C=C/C(=O)NCC(=O)N/N=C(/C)c2ccc(Cl)cc2)cc1,0,-4,0,-12,7
Oc1ccc(Cl)cc1CNCc1ccc(Cl)cc1,21,-1,1,18,1
CCn1c(C)nc2cc(C(=O)OC(C(F)(F)C(F)F)C(F)(F)C(F)F)ccc21,17,8,-1,-37*,-3
COc1cc(/C=C/c2nc(C#N)c(NC3CCCCC3)o2)cc(OC)c1OC,1,0,-3,-3,0
COc1cccc(CN(C)C(=O)c2ccc(Oc3ccccc3)cc2)c1OC,32*,-4,-2,2,-7
COc1ccccc1NC(=O)CN1C(=O)CC(c2ccc(C)c(C)c2)=Nc2ccccc21,5,1,0,-11,-1
COc1cccc(-c2nn(-c3ccccc3)cc2/C=C\C(=O)c2cccs2)c1,33*,2,0,-13,1
CCOC(=O)c1c(C)[nH]c(C)c1S(=O)(=O)N1CCC(C(=O)Nc2ccccc2CC)CC1,0,1,0,-37*,3
CC(C)(C)c1ccc(/C=C/C(=O)Nc2ccc(S(N)(=O)=O)cc2)cc1,33*,8,-1,-14,-2
Cc1cc(CNC(=O)CC2C(=O)NCCN2CC(C)(C)C)nn1C (configuration not stated),-1,6,0,-39*,8
O=C(COC(=O)CCC(=O)c1ccc(F)cc1)Nc1ccccc1,0,-2,0,7,-1
c1cncc(CNc2ncnc3ccc(-c4ccco4)cc23)c1,0,-5,0,-77*,-10
CC(=O)N1c2ccc(S(=O)(=O)N3CCC(C(=O)Nc4cccc(C(F)(F)F)c4)CC3)cc2CC1C (configuration not stated),3,-4,1,-34*,-4
Cc1ccc(N2C(=O)c3ccc(C(=O)N4CCN(Cc5ccccc5)CC4)cc3C2=O)cc1,58*,-6,0,-48*,-5
CCc1ccccc1NC(=O)c1cc(S(=O)(=O)N2CCCc3ccccc32)ccc1F,6,11,1,6,-2
Cc1cc(C)cc(N2C(=O)CSC23C(=O)N(CC(=O)NCCc2ccccc2)c2ccccc23)c1 (configuration not stated),3,11,0,-1,6
COc1cc2nc(SCC(=O)Nc3cccc(C)c3)n3nc(CCn4c(C)nc5ccccc54)nc3c2cc1OC,-1,15,-1,8,5
